High-throughput results as filed in PubChem.
G9a block – inhibitors of human histone lysine methyltransferase G9a | G9a H3K9 monomethylation, AlphaScreen, 2 h | Potency, µM (series often up to 102 µM), without a hit: top-dose activity, negative = inhibition, most hits filed as inhibitors | 8.8% of 350,000 active | AID 504332; note: % is set by controls: 0 for no effect and ±100 for the full control effect; nearly all actives have a fitted effect of over 75% in size
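Signal arises when biotinylated H3K9 peptide, once monomethylated, bridges streptavidin donor and antibody-captured acceptor beads. Enzyme at 20 nM was preincubated 15 min with test compounds; peptide 500 nM and SAM 20 uM then reacted for 2 h.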
BAZ2B block – blocks human BAZ2B; 4.4% of 360,000 active; Potency, µM (doses to about 114 µM), inactives show top-dose activity change, negative = inhibition, most hits filed as inhibitors; AID 504333; AlphaScreen BAZ2B-H3K14Ac peptide displacement; note: % is set by controls: 0 for no effect and ±100 for the full control effect; nearly all actives have a fitted effect of over 60% in size
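Complex of BAZ2B and biotin-H3K14Ac (50 nM apiece) forms over 30 min at RT, then faces library compounds up to 110 uM for another 30 min; AlphaScreen beads added, 20 min dark incubation, luminescence read.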
JMJD2A Tudor inh – blocks the human JMJD2A Tudor domain; O75164; AlphaScreen JMJD2A-Tudor / H3K4me3 peptide binding; Potency, µM (top dose mostly 114 µM), inactives show at the top dose activity change, negative = inhibition, most hits filed as inhibitors; 4.4% of 390,000 active; AID 504339; note: % is set by controls: 0 for no effect and ±100 for the full control effect; nearly all actives have a fitted effect of over 50% in size
Sfp PPTase inh – inhibitors of Bacillus subtilis Sfp phosphopantetheinyl transferase | AID 1490 | Q9F4F7 | Biochemical Sfp PPTase activity, qHTS | 3.5% of 310,000 active | Potency, µM, without a hit: largest response in the series, negative = inhibition, actives largely listed as inhibitors;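 note: the enzyme is Sfp with the accession as filed and its product quenches rhodamine fluorescence; 0% = enzyme reaction without inhibitor and -100% = no enzyme wells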
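Reaction rates are the 30-min fluorescence difference (ex 525, em 598 nm) in wells containing 15 nM Sfp, 5 uM rhodamine-CoA and 12.5 uM BHQ-2-YbbR at pH 7.6 with 10 mM MgCl2.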
HP1b binding inh – inhibitors of HP1-beta chromodomain binding to methylated histone tails; Potency, µM (series often up to 114 µM), for inactives: at the highest dose activity change, negative = inhibition, hits mostly inhibitors; P83916; AID 540317; AlphaScreen HP1-beta / biotin-H3K9me3 peptide binding; 0.56% of 390,000 active; note: nearly all actives have a fitted effect of over 70% in size
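HP1-beta protein (50 nM final) preincubated 30 min at room temperature with biotinylated H3(1-18)K9me3 peptide (50 nM) in PBS pH 7.4, 0.01% Tween-20, then compound added for 30 min. AlphaScreen streptavidin donor/nickel chelate acceptor beads (10 ug/mL final), 30 min dark, luminescence read.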
Numbers without * were called inactive; u = inconclusive; x = not tested or not shown; ! = not active in a repeat; [ ] = another dose, or the depositor's remark. Hits are enriched below; roughly 12% of the tested compounds scored in any of these assays. Calls come from the whole dose curve; as a rule, active = well fitted curve in the direction sought with a large enough effect; inconclusive = small, poorly fitted or top-dose-only effect, or another doubt; inactive = no such curve, though single readings can be large; an effect the other way counts as inactive or inconclusive. Potency is the fitted concentration of half-maximal effect.

SMILES	G9a block	BAZ2B block	JMJD2A Tudor inh	Sfp PPTase inh	HP1b binding inh
Nc1ncnc2c1ncn2[C@@H]1O[C@H](CNC(=O)[C@@H]2CCCN2S(=O)(=O)c2ccc(F)cc2)[C@@H](O)[C@H]1O	x	x	-14%	x	69%
COc1cccc(OCCCCCN2CCOCC2)c1	-100%	-3%	-14%	2%	10%
c1ccc(Oc2cccc(OCCCCN3CCCC3)c2)cc1	u	56µM*	35µM*	-17%	-28%
O=C(O)CSc1nnc(NC(=O)c2ccc3c(c2)OCO3)s1	-25%	-38%	-10%	15%	35%
Cc1ccc(CN2c3ccccc3-c3nc(SCC(=O)Nc4c(C)cc(C)cc4C)ncc3S2(=O)=O)cc1	13%[59 µM]	-37%	6%	x	50%
O=C1c2cccc3c(N4CCOCC4)c([N+](=O)[O-])cc(c23)C(=O)N1c1cccc2ccccc12	11µM*	u	u	-17%	-12%
O=C(c1ccccc1O)N(Cc1ccccc1)Cc1cccs1	x	x	-18%	x	x
Cc1ccc2c(C)c(C(=O)N(Cc3ccc(N(C)C)cc3)C3CCS(=O)(=O)C3)oc2c1 (stereo not drawn)	x	13µM*	25µM*	-18%	u
O=[N+]([O-])c1ccc(N/N=C/c2ccc(O)c(O)c2O)c(S(=O)(=O)N2CCOCC2)c1	x	32µM*	45µM*	7.1µM*	20µM*
CCc1noc(C)c1C(=O)Nc1cccc(S(=O)(=O)N2CCCCCC2)c1	8.9µM*	5%	-9%	x	21%
CCOC(=O)c1sc2nc(-c3ccccc3)ccc2c1N	11%[59 µM]	3%	13%	-21%	51%
COc1ccccc1-c1nc2c3ccccc3nc(=S)n2[nH]1	u	-2%	-25%	45µM*	-5%
Cc1ccccc1OCC(O)Cn1c(SC(C)C)nc2c1c(=O)[nH]c(=O)n2C (stereo not drawn)	3.5µM*	-27%	u	56µM*	-12%
CCCCCCCCCCCCCCCC[n+]1ccc(/C=N/O)cc1	9%[59 µM]	6%	-25%	32µM*	-4%
O=C(O)C1Cc2ccccc2CN1C(=O)COc1ccc(Cl)cc1 (stereo not drawn)	45µM*	-19%	-1%	21%	18%
CN(C)C(CNC(=O)c1ccc(C2SCCS2)cc1)c1ccccc1 (stereo not drawn)	50µM*	-23%	u	4%	-12%
O=C(COC(=O)CNC(=O)c1ccc(Cl)cc1Cl)Nc1cccc(S(=O)(=O)N2CCCC2)c1	0%[0.501 µM]	u	-24%	x	18%
O=C(Oc1ccccc1)N1CCC2(CCCN(c3ccccn3)C2)CC1	-5%[12.7 µM]	x	x	1%	x
CCc1c(C)nc2cc(-c3ccc(OC)c(OC)c3)nn2c1N1CCC(C)CC1	16%	-22%[57.1 µM]	-20%	4%	33%
CCOC(=O)c1ccc(N2C(=O)CC(N(C)CCc3ccc(OC)c(OC)c3)C2=O)cc1 (stereo not drawn)	14µM*	-1%	-7%	2%	40%
O=C(CSc1nnc(NC(=O)c2c(F)cccc2F)s1)NCc1ccccc1	10%	-1%	3%	12%	4%
COc1ccc(N=C2C(=O)Nc3ccc(C)c(Br)c32)cc1	11µM*	6.3µM*	u	23%	u
CNc1ccc(C(=O)c2ccccc2C(=O)O)cc1[N+](=O)[O-]	-35%	-24%	u	3%	28%
CCCC(=O)OC1=C(C(C)=O)N(Cc2ccccc2)S(=O)(=O)c2ccccc21	u	u	u	x	15%
CCOC(=O)NC1(C(F)(F)F)NC(=O)N(c2ccc(C)c(C)c2)C1=O (stereo not drawn)	11%[59 µM]	1%[57.1 µM]	-20%	x	14%
SMILES	G9a block	BAZ2B block	JMJD2A Tudor inh	Sfp PPTase inh	HP1b binding inh
CC(/C=C/C(=O)NO)=C\[C@@H](C)C(=O)c1ccc(N(C)C)cc1	16µM*!	x	x	11%	x
CCCSC1=N/C(=C\c2ccc([N+](=O)[O-])o2)C(=O)S1	u	13µM*	11µM*	40µM*	35µM*
COc1ccc(C(=O)N2CCN(C(=O)COc3ccccc3)CC2)cc1OC	4%[59 µM]	-2%	8%	x	28%
COC(=O)C1=NNC2(c3ccc(C)cc3)C(=O)N(c3ccc(C)cc3)C(=O)C12 (stereo not drawn)	0%	-18%	-28%	13%	17%
O=C1CSC(c2ccncc2)N1Cc1ccco1 (stereo not drawn)	-34%[59 µM]	-8%	-17%	56µM*	13%
COc1ccc(F)cc1S(=O)(=O)NCC(c1ccco1)N1CCc2ccccc2C1 (stereo not drawn)	u	-35%	-14%	x	18%
COC(=O)c1ccc(NC(=S)NC2c3ccccc3CC2O)cc1 (stereo not drawn)	50µM*	1%	-4%	8%	-7%
CCOC(=O)c1scc(-c2ccccc2)c1S(=O)(=O)Nc1cc(Cl)c(OC)cc1OC	10µM*	u	-24%	x	u
